Results as given in PubChem BioAssay (EPA / NIEHS).
Where “and” joins values, the source holds several entries; their conditions need not be identical. Equal values may be shown once. Results filed as inconclusive are left out. Some structures have more than one record in an assay (separate samples or runs), and their calls can disagree. Calls of active or inactive are those of the source. Rule for the calls: active = hit-call score of the fitted dose curve at least 0.9, where 1 is the maximum; inconclusive = response in the unintended direction; inactive = score below 0.9.

Tests used:
[1] = ATG_XTT_Cytotoxicity: Cytotoxicity Assessment in the Attagene TRANS-FACTORIAL HepG2 Assay (AID 2283584);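 for AC50: XTT signal for cell number as viability in transfected HepG2 cells; cells exposed to compound for 24 h before reading; active means loss of viability signal versus DMSO baseline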
Summary of the method: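 HepG2 cells transiently transfected with GAL4-UAS multiple reporter units, dosed 24 h; cytotoxicity read by XTT as loss of signal versus DMSO baseline.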

[2] = target: Cellular tumor antigen p53 (Homo sapiens) (UniProt P04637); assay: TOX21_p53_BLA_p2_ratio: Tox21 HCT-116 p53 Agonism Beta-lactamase Assay, Ratio, Phase 2 (AID 2283592)
Summary of the method: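 First, HCT116 reporter cells settle for 5 h at 37C. Next, DMSO compound solutions are pinned in (217-fold dilution) and left 16 h. Finally, CCF4-AM substrate is loaded 2 h at room temperature and the 460/530 nm ratio read.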

[3] = TOX21_p53_BLA_p3_viability: Viability Assessment in the Tox21 HCT-116 p53 Agonism Beta-lactamase Assay, Phase 3 (AID 2283593);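 note: cells exposed to compound for 16 h before reading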
Summary of the method: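 Cellular ATP was quantified by CellTiter-Glo luminescence, read after 30 min at room temperature. Beforehand, HCT116 cells (4000/well) received compound 5 h post-seeding, 217-fold diluted from DMSO, then incubated 16 h at 37C.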

[4] = target: Cellular tumor antigen p53 (Homo sapiens) (UniProt P04637); assay: TOX21_p53_BLA_p3_ratio: Tox21 HCT-116 p53 Agonism Beta-lactamase Assay, Ratio, Phase 3 (AID 2283596)
Summary of the method: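 Cells were seeded at 4000/well, rested 5 h at 37C, then dosed with DMSO compound solutions (217-fold dilution) for 16 h. CCF4-AM substrate was loaded for 2 h at room temperature, and the 460/530 nm emission ratio was fitted for gain of signal versus DMSO.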

[5] = TOX21_p53_BLA_p4_viability: Viability Assessment in the Tox21 HCT-116 p53 Agonism Beta-lactamase Assay, Phase 4 (AID 2283597);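 note: hits lower the luminescence signal meaning cytotoxicity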
Summary of the method: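 4000 HCT116 cells per well; 5 h attachment; compounds from DMSO, 217-fold dilution; 16 h at 37C. Then CCF4-AM, 2 h RT, followed by CellTiter-Glo, 30 min RT, luminescence. Decrease = cytotoxicity.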

[6] = target: Cellular tumor antigen p53 (Homo sapiens) (UniProt P04637); assay: TOX21_p53_BLA_p5_ratio: Tox21 HCT-116 p53 Agonism Beta-lactamase Assay, Ratio, Phase 5 (AID 2283599)
Summary of the method: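 Beta-lactamase reporter ratio (blue 460 nm over green 530 nm, 405 nm excitation) after 2 h CCF4-AM loading, in HCT-116 cells exposed 16 h at 37 C to compounds pinned at 217-fold dilution. Increases relative to DMSO baseline scored.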

[7] = TOX21_p53_BLA_p5_viability: Viability Assessment in the Tox21 HCT-116 p53 Agonism Beta-lactamase Assay, Phase 5 (AID 2283600)
Summary of the method: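 Decreased CellTiter-Glo luminescence denotes lost viability. Exposure: 16 h at 37C, 5% CO2, with compounds from DMSO stocks diluted 217-fold in wells of 4000 cells.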

[8] = target: Cellular tumor antigen p53 (Homo sapiens) (UniProt P04637); assay: TOX21_p53_BLA_p4_ratio: Tox21 HCT-116 p53 Agonism Beta-lactamase Assay, Ratio, Phase 4 (AID 2283601)
Summary of the method: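 Signal is the blue/green (460nm/530nm) ratio of cleaved versus uncleaved CCF4-AM substrate, read after 2 h substrate loading. Cells were HCT116 carrying the p53-responsive beta-lactamase reporter, dosed 16 h at 37C, 5% CO2; CellTiter-Glo measured in parallel.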

[9] = TOX21_p53_BLA_p2_viability: Viability Assessment in the Tox21 HCT-116 p53 Agonism Beta-lactamase Assay, Phase 2 (AID 2283591);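 note: actives lower the ATP signal meaning cytotoxicity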
Summary of the method: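 Cytotoxicity readout: CellTiter-Glo ATP luminescence, 30 min at room temperature, after the beta-lactamase read. Cells were HCT116 exposed 16 h at 37C to compounds pin-transferred at 217-fold dilution from DMSO stocks.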

Measured: AC50

Cellular tumor antigen p53 (Homo sapiens), sequence (P04637 whole entry, looked up): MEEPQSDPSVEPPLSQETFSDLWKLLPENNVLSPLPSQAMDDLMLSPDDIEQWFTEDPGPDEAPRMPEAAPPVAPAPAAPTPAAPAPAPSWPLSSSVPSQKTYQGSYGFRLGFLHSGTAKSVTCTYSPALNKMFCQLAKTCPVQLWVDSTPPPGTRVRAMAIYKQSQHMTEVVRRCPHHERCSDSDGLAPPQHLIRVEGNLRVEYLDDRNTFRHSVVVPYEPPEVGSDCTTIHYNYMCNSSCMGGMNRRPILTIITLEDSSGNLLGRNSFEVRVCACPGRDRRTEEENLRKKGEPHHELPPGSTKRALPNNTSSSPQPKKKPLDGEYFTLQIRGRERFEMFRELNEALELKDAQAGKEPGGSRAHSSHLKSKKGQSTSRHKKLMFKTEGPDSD

CC1CCC(C(C)CS)CC1S (stereo unspecified)
active: [1] 152 µM
not listed: [9]
inactive: all other assays above

C=CC(=O)OCC(O)COc1ccccc1 (stereo unspecified)
inactive: [1] | [6] | [7]
active: [9] 45.5 µM | [5] 48.2 µM | [8] 37.6 µM

O=c1[nH]c(=O)n([C@H]2CCCO2)cc1F
not listed: [9]
inactive: all other assays above

OCCN1CCNCC1
active: [3] 82.8 µM
not listed: [9]
inactive: all other assays above

ClCCCl
not listed: [6] | [9]
inactive: all other assays above

CCCCCNCCCCC
not listed: [5] | [7] | [9]
inactive: all other assays above

Cc1ccccc1C=O
not listed: [2] | [3]
inactive: all other assays above

OC[C@H]1O[C@H](O[C@]2(CCl)O[C@H](CCl)[C@@H](O)[C@@H]2O)[C@H](O)[C@@H](O)[C@H]1Cl
not listed: [5] | [9]
inactive: all other assays above

CCCCCCCCCCCCN
active: [1] 68.9 µM and 58.2 µM | [2] 85 µM | [3] 80.4 µM and 66.7 µM | [5] 62.2 µM | [6] 83.1 µM | [7] 84.5 µM | [8] 86.1 µM
inactive: [2] | [4] | [6] | [7] | [8]

CC(=O)OCc1ccc2c(c1)OCO2
not listed: [5] | [9]
inactive: all other assays above

CC1(C)C(=O)N(Br)C(=O)N1Cl
inactive: [1] | [2] | [3] | [5] | [6]

C=C(C)C(=O)NCCCN(C)C
not listed: [5] | [9]
inactive: all other assays above

CN(C)C(=N)N=C(N)N
not listed: [9]
inactive: all other assays above

CCCCCCCCCCCCCCCC(=O)OC[C@H](O)[C@H]1OC(=O)C(O)=C1O
not listed: [5] | [6] | [9]
inactive: all other assays above

CC(C)CCCCCCCOC(=O)c1ccc(C(=O)OCCCCCCCC(C)C)c(C(=O)OCCCCCCCC(C)C)c1
inactive: [1] | [9] | [4] | [6] | [8]

O=C(O)c1cn(-c2ccc(F)cc2)c2cc(N3CCNCC3)c(F)cc2c1=O
not listed: [5] | [7] | [9]
inactive: all other assays above

Cc1ccc(C(=O)c2cc(O)c(O)c([N+](=O)[O-])c2)cc1
active: [2] 14.6 µM | [5] 46.1 µM | [6] 71.3 µM | [8] 49.6 µM
inactive: [1] | [2] | [4] | [5] | [6] | [7] | [8]

CCCCCC(=O)OCCc1ccccc1
not listed: [6] | [8] | [9]
inactive: all other assays above

O=[N+]([O-])c1ccc(Nc2ccc(Nc3ccccc3)c(S(=O)(=O)O)c2)c([N+](=O)[O-])c1
inactive: [1] | [9] | [5] | [7]

Cc1ncc([N+](=O)[O-])n1C
not listed: [5] | [6] | [9]
inactive: all other assays above

CCN(CC)c1ccc2c(-c3ccccc3C(=O)O)c3ccc(=[N+](CC)CC)cc-3oc2c1
not listed: [9]
inactive: all other assays above

c1cc(C(c2ccc(OCC3CO3)cc2)c2ccc(OCC3CO3)cc2)ccc1OCC1CO1 (stereo unspecified)
inactive: [1] | [9] | [5] | [7]

CSc1nc(NC2CC2)nc(NC(C)(C)C)n1
inactive: [1] | [9] | [3] | [5] | [6]

NCCNCCN
not listed: [9]
inactive: all other assays above

O=C[C@@H](O)[C@H](O)[C@H](O)CO
inactive: [1] | [2] | [3] | [7] | [8]

O=C1CCCCCCCCCCOCCCCO1
not listed: [3] | [9]
inactive: all other assays above

O=C(O)C[C@H](O)C[C@H](O)/C=C/c1c(C2CC2)nc2ccccc2c1-c1ccc(F)cc1
not listed: [3] | [9]
inactive: all other assays above

CCCCCCCCCCCCSC
not listed: [4] | [9]
inactive: all other assays above

CCCCCCCCCCCCN(CCCCCCCCCCCC)CCCCCCCCCCCC
inactive: [1] | [2] | [4]

CC(C)(C)c1n[nH]c(=S)n(N)c1=O
inactive: [1] | [2] | [4] | [5] | [6]

CC[Si](OC(C)=O)(OC(C)=O)OC(C)=O
not listed: [3] | [8] | [9]
inactive: all other assays above

CCCCCCCCCOC(C)=O
not listed: [3] | [9]
inactive: all other assays above

c1ccc2[nH]ccc2c1
not listed: [3] | [9]
inactive: all other assays above

CCCc1c(OCCCOc2ccc(OCC(=O)O)cc2)ccc(C(C)=O)c1O
inactive: [1] | [4]
active: [2] 63.8 µM | [5] 46.1 µM | [6] 66.6 µM | [7] 65.8 µM | [8] 69.2 µM

OCCCCCO
not listed: [3] | [5] | [9]
inactive: all other assays above

c1ccc(CCCc2ccccn2)cc1
not listed: [3] | [5] | [9]
inactive: all other assays above

C=C(C)C(=O)OCCOC(=O)CC(C)=O
not listed: [3] | [5] | [9]
inactive: all other assays above

CC1=CCC2C(C1)C2(C)C (stereo unspecified)
not listed: [3] | [5] | [9]
inactive: all other assays above

O=Cc1ccc(Cl)c([N+](=O)[O-])c1
not listed: [3] | [7] | [9]
inactive: all other assays above

O=C(O)Cc1cccc2ccccc12
not listed: [3] | [9]
inactive: all other assays above

OCCOCCOCCOCCO
not listed: [3] | [9]
inactive: all other assays above

O=C(O)CN(CCN(CC(=O)O)CC(=O)O)CCN(CC(=O)O)CC(=O)O
not listed: [3] | [9]
inactive: all other assays above

CC(=O)OCCC(C)CC(C)(C)C (stereo unspecified)
not listed: [3] | [5] | [9]
inactive: all other assays above

O=C1CCc2ccccc2O1
not listed: [3] | [9]
inactive: all other assays above

COc1ccc(O)cc1
not listed: [4] | [5] | [9]
inactive: all other assays above

CCCCOCCOCCSC#N
not listed: [3] | [5] | [9]
inactive: all other assays above

CCC(C)(O)CCC=C(C)C (stereo unspecified)
not listed: [3] | [5] | [9]
inactive: all other assays above

COc1ccc(Cl)cc1C
inactive: [1] | [2] | [4] | [6]

CCCCNC(=O)NS(=O)(=O)c1ccc(N)cc1
not listed: [3] | [5] | [9]
inactive: all other assays above

C=C(C)[C@@H]1CCC2=CC(=O)C[C@@H](C)[C@]2(C)C1
not listed: [3] | [5] | [9]
inactive: all other assays above

C=CC(C)(O)CCC=C(C)CCC=C(C)C (stereo unspecified)
inactive: [1] | [2] | [4] | [6]

C=COCCOCCOCCOC=C
not listed: [3] | [5] | [9]
inactive: all other assays above

CC[C@]12CCCN3CCc4c(n(c5ccccc45)[C@@](O)(C(=O)OC)C1)[C@@H]32
not listed: [3] | [5] | [9]
inactive: all other assays above

CC(C)c1cccc(O)c1
not listed: [3] | [5] | [9]
inactive: all other assays above
